Results published in PubChem BioAssay AID2315 (National Center for Advancing Translational Sciences (NCATS), 2010).
Screen size: about 290,000 compounds; about 27,000 (9.3%) were called active. Many of the other results were omitted from the sample, so actives are more common in it than they were. Values without a mark were called inactive. No stated cut-off is given here; in the data, active means inhibition mostly above about 28% (no sharp cut-off); inactive means mostly below about 43%.

Experiment: A qHTS for Small Molecule Inhibitors of Shiga Toxin; further: 0% is about no effect
Settings: Vero cells, Shiga toxin protein synthesis inhibition reporter; at 38.7 µM, hits give high values

SMILES | inhibition
Cc1cccc(NC(=O)c2nc[nH]c2C(=O)NCC(=O)OCc2ccccc2)c1 | -6.49%
CCOC(=O)C1CCN(S(=O)(=O)c2ccc3c(c2)N(C(C)=O)CCO3)CC1 | 15.1%
COc1cccc(-c2nc(CS(=O)CC(=O)NCc3ccc(F)cc3)c(C)o2)c1 (stereo not given) | -9.69%
CC(=O)Nc1ccc(S(=O)(=O)N2N=NC3C2C2CC4C3(CN(C(=O)OC(C)(C)C)S4(=O)=O)O2)cc1 (stereo not given) | 19.4%
Cc1nn(C(C)(C)C)c(OC(=O)CC(C)C)c1S(=O)(=O)c1ccccc1 | -3.07%
CNC(=S)N1N=C(c2ccccc2)CC1c1ccc(Br)cc1 (stereo not given) | 34.3% (active)
CCCCc1nc2cc(C(=O)NCCc3cnn(C)c3)ccc2o1 | 36.3% (active)
CCOC(=O)C1(Cc2ccc(Cl)cc2)CCN(C(=O)C2=NNC(=O)CC2)CC1 | -6.2%
COc1ccc(-n2cnc3cc(NCc4ccco4)ccc32)cc1 | 66.3%
O=C(NC1CCN(S(=O)(=O)c2ccc(F)cc2)CC1)c1ccccc1 | -7.58%
O=C(c1ccco1)N1CCN(C(=S)Nc2cc(F)cc(F)c2)CC1 | 35.8%
CN(C)S(=O)(=O)c1cccc(NC(=S)NCc2ccc3c(c2)OCO3)c1 | -10.4%
Cc1nc2ccccc2c(=O)n1-c1ccc(Cl)cc1Cl | -14.3%
O=S(=O)(Cc1noc(-c2ccc(OC(F)(F)F)cc2)n1)c1ccc(F)cc1 | 60.4%
CCN(CC(=O)NCc1cccs1)C(=O)c1cccc(S(=O)(=O)Nc2ccccc2OC)c1 | 25.8%
Cc1ccc(C(=O)Nc2cccc3ncccc23)cc1[N+](=O)[O-] | 11.7%
CCn1c(/C=N/NC(=O)c2ccc(OC)cc2)nc2ccccc21 | 15%
O=C(O)/C=C\C(=O)Nc1ccc(OCc2ccccc2)cc1 | 43%
CCOC(=O)c1cccc(NS(=O)(=O)c2c(C(=O)N3CCCCCC3)c(C)n(C)c2C)c1 | -9.67%
COc1ccc(N(C)C(=O)C2CCN(S(=O)(=O)c3cccc4nsnc34)CC2)cc1 | 8.11%

SMILES | inhibition
O=S(=O)(c1ccc(Br)cc1)c1nc(-c2ccccc2)oc1N1CCOCC1 | -6.09%
O=c1o[nH]c(-c2ccccc2)c1N=Nc1c(F)cccc1Cl | -2.82%
Cc1ccccc1CN1CCNC(=O)C1CC(=O)NCCC1=CCCCC1 (stereo not given) | -8.04%
COc1ccc(CC(=O)N/N=C/c2cc([N+](=O)[O-])cc(Br)c2O)cc1 | -3.43%
COc1ccc(N2C(=O)C(CC(=O)Nc3ccccc3)N(Cc3ccc(OC)c(OC)c3)C2=O)cc1 (stereo not given) | 40.7%
CCOc1ccc(Nc2nc(Cl)nc(N3CCN(c4ccc(OC)cc4)CC3)n2)cc1 | -1.73%
O=C(c1ccc(Cl)cc1)n1cnc2ccccc21 | -4.02%
O=C(Cc1ccccn1)c1ccc(O)cc1O | -4.76%
COc1cc(S(=O)(=O)Nc2ncn[nH]2)ccc1Cl | -3.71%
COc1ccc(NC(=O)C/C(C)=N/NC(=O)c2cnccn2)cc1Cl | 45.4% (active)
N/C(=N\OC(=O)Nc1ccc(Cl)c(Cl)c1)c1ncc(C(F)(F)F)cc1Cl | -18.1%
Cc1[nH]c2ccc(C(=O)N3CCN(C)CC3)cc2c1C | 45.9% (active)
CC1CCCCN1C(=O)CCS(=O)(=O)Cc1ccccc1 (stereo not given) | 24.6%
CSCCNC(=O)c1ccc2nc(Cc3ccccc3F)oc2c1 | 49.7% (active)
Cc1ccc(C(=O)NCCNC(=O)c2ccccc2)cc1 | -8.28%
COc1ccc(S(=O)(=O)NCCCCOc2ccc(Cl)cc2)cc1 | -5.02%
Cc1cc2nc(-c3ccc(NC(=O)c4cccnc4)cc3)oc2cc1C | 101% (active)
CCOc1cc(/C=N/Nc2cc(C)nc3ccc(C)cc23)ccc1O | 16.6%
O=C(CNC(=O)COc1ccccc1)NCCc1ccccn1 | -6.4%
C/C(N)=C(/C#N)C(=O)COC(=O)c1cc(-c2ccccc2)nc2ccc(Br)cc12 | -3.47%

SMILES | inhibition
Nc1nonc1-n1nnc(C(=O)N/N=C/c2c[nH]c3ccccc23)c1-c1ccccc1 | -17%
O=C(Nc1cccc(F)c1)NC1CCCCCCC1 | 159% (active)
Cc1cc2cc3c(cc2nc1SCC(=O)Nc1c(C)cccc1C)CCC3 | -6.77%
Nc1nnnn1CC(=O)N/N=C/c1ccc(-c2cccc(Cl)c2)o1 | 14.1%
Cc1ccc(Oc2nc(-c3ccccn3)nc3ccccc23)cc1 | 57.7% (active)
O=C(Nc1ccccc1Cl)Nc1cccc2cccnc12 | 40.9% (active)
Cn1c(CCNS(=O)(=O)c2ccc(F)cc2)nnc1SCc1cccnc1 | 16.6%
COc1ccc(C2CC(=O)NC(=O)C2)cc1 | 1.04%
Cc1cc(C)c2c(-c3ccc(F)cc3)c(C#N)c(=O)n(C)c2n1 | -4.95%
COC(=O)c1cc(NC2c3ccccc3C(=O)N2c2ccc(Cl)cn2)cc(C(=O)OC)c1 (stereo not given) | 27.1%
CCOC(=O)CSc1nnc(CNc2ccc(F)cc2)o1 | -20.4%
Cc1ccc(-n2c(SCC(=O)N3CCC(C(=O)O)CC3)nc3ccccc3c2=O)cc1C | 45.4% (active)
COc1ccc(C(=O)NCCc2ccc(S(N)(=O)=O)cc2)cc1OC | 21%
O=C(Cc1ccccc1Cl)N1CCOCC1 | -11.4%
CC(Oc1cc2oc(=O)c3c(c2cc1Cl)CCCC3)C(=O)NCc1ccncc1 (stereo not given) | -3.65%
CN(c1ccc(C(=O)N2CCc3ccccc3C2)cc1)S(C)(=O)=O | 52.2% (active)
CC(C)(C)C(=O)OCc1nc(-c2ccc(O)c(O)c2)cs1 | 27.1%
CC1(C)Oc2ccc3ccc(=O)oc3c2/C(=N/O)C1=O | -11.1%
COc1ccc(CCn2c(=N)c(C(=O)NCC3CCCO3)cc3c(=O)n4cccc(C)c4nc32)cc1OC (stereo not given) | 2.54%
O=C(CSc1nnc2ccc(-c3ccncc3)nn12)N1CCCCC1 | -15.9%
